These results are taken from PubChem BioAssay AID504474 (National Center for Advancing Translational Sciences (NCATS), 2011).

Molecules are shown by their SMILES. The source made the active and inactive calls.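 Rule for the calls: active = clear inhibition of the enzyme's cutting of labeled DNA at one or more tested doses; inactive = response stays at baseline.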

For the assay, the target named is Tyrosyl-DNA phosphodiesterase 1 (Homo sapiens) (UniProt Q9NUW8). Nature of the assay: Gel-Based Assay for Inhibitors of Tyrosyl-DNA Phosphodiesterase (TDP1): Hit Validation. The note with it: Recombinant TDP1, 32P-DNA substrate cleavage, gel densitometry. From the text: Assay Overview: Human tyrosyl-DNA phosphodiesterase I (Tdp1) is a rational anticancer target because this enzyme is involved in the repair of DNA lesions created by the trapping of human DNA topoisomerase I (Top1) following treatment by anticancer agents such as camptothecins. Recombinant Tdp1 was expressed and purified from E. coli in the laboratory (Anthony et al, Nucleic Acids Research, 2007, Vol. 35, 4474-4484). See below for assay protocol. This is assay was used to validate select hits from the related primary AlphaScreen assay (AID: 485290) NIH Molecular Libraries Probe Production Network [MLPCN] NIH Chemical Genomics Center [NCGC] Assay Provider: Yves Pommier and Christophe Marchand, National Cancer Institute
Chain of Tyrosyl-DNA phosphodiesterase 1 (Homo sapiens) (Q9NUW8 whole entry, looked up): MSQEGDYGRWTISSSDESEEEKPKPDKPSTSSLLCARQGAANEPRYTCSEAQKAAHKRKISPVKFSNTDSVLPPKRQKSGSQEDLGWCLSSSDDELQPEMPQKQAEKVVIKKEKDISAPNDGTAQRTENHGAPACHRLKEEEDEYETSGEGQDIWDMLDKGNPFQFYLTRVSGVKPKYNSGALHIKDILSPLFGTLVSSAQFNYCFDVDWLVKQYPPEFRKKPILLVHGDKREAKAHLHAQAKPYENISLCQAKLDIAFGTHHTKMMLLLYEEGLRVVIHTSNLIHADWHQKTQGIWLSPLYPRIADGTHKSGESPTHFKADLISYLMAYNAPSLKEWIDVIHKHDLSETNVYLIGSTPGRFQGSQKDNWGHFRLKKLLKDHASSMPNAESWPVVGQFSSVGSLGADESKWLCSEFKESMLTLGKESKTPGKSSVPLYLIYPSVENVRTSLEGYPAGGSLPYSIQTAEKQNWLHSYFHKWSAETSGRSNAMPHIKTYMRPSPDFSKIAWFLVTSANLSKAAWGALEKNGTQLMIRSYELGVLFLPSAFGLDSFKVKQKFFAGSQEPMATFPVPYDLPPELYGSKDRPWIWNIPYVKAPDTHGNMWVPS
5'-32P-labeled DNA substrate (1 nmol/L; N14Y; 5'-[…]-pY-3') was incubated with 0.2 nmol/L recombinant Tdp1 in the absence or presence of inhibitor for 15 min at room temperature in an assay buffer containing 1X PBS, pH 7.4, 80 mmol/L KCl and 0.01% Tween-20. Reactions were terminated by the addition of 1 volume of gel loading buffer [99.5% (v/v) formamide, 5 mmol/L EDTA, 0.01% (w/v) xylene cyanol, and 0.01% (w/v) bromophenol blue]. Samples were subjected to a 16% denaturing PAGE and gels were exposed after drying to a PhosphorImager screen (GE Healthcare). […]
`O=c1c2ccccc2nc2sc(Nc3cccc(Cl)c3)nn12`: the Potency was 7.4 µM (active).

In the case of `O=c1c2ccccc2nc2sc(Nc3ccc(F)cc3)nn12`, the outcome was inactive.
